Test results: PubChem BioAssay AID1159580 (chemical genetic matrix, 2015)
Where “and” joins values, the source holds several entries; their conditions need not be identical. Identical values can stand only once. In all, about 5,500 compounds went through this assay and about 2,000 (36%) were called active. Another 18% or so got no clear call; they are omitted. No stated cut-off is given here; in the data, active means normalized growth mostly below about 0.91 (no sharp cut-off); inconclusive means no clear call, values can overlap the other calls; inactive means mostly above about 0.92. The list shows a part of the results.

Experiment: chemical genetic growth profiling, strain panel (AID 1159580);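 further: tested at 20 µM; growth read once vehicle control cultures reached saturation at 30 °C; 1 = growth at the plate median or of vehicle wells; lower values mean less growth of the strain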
Conditions: S. cerevisiae deletion strains, growth OD

Measured: normalized growth

CCCC(=O)O[C@]1(C(=O)CO)CCC2[C@@H]3CCC4=CC(=O)CC[C@]4(C)C3[C@@H](O)C[C@@]21C (stereo not given in full)
inactive: locus YAL013W, strain DEP1, active compounds read low 1.01 | locus YAL021C, strain ccr4, active compounds read low 0.997 | locus YAL026C, strain drs2, active compounds read low 1.02 | locus YAL030W, strain snc1, active compounds read low 1 | locus YBL061C, strain skt5, active compounds read low 1 | locus YBR009C, strain hhf1, active compounds read low 1 | locus YBR021W, strain FUR4, active compounds read low 1.02 | locus YBR023C, strain chs3, active compounds read low 1 | locus YBR171W, strain sec66, active compounds read low 1.01 | locus YBR229C, strain ROT2, active compounds read low 1.02 | locus YBR231C, strain swc5, active compounds read low 1 | locus YBR279W, strain paf1, active compounds read low 0.996 | locus YCL011C, strain gbp2, active compounds read low 1.01 | locus YCL016C, strain dcc1, active compounds read low 1.01 | locus YCL029C, strain bik1, active compounds read low 0.983 | locus YCL061C, strain MRC1, active compounds read low 1 | locus YCL069W, strain vba3, active compounds read low 1 | locus YCR088W, strain abp1, active compounds read low 1.01 | locus YDL005C, strain med2, active compounds read low 1.01 | locus YDL035C, strain GPR1, active compounds read low 0.997 | locus YDL040C, strain nat1, active compounds read low 1.01 | locus YDL074C, strain BRE1, active compounds read low 1.01 | locus YDL101C, strain DUN1, active compounds read low 1.01 | locus YDL134C, strain PPH21, active compounds read low 1.01 | locus YDL185W, strain tfp1, active compounds read low 0.965 | locus YDL192W, strain arf1, active compounds read low 0.98 | locus YDR001C, strain nth1, active compounds read low 1.01 | locus YDR069C, strain doa4, active compounds read low 1.01 | locus YDR101C, strain arx1, active compounds read low 1.01 | locus YDR137W, strain rgp1, active compounds read low 1.01 | locus YDR150W, strain NUM1, active compounds read low 1.01 | locus YDR159W, strain sac3, active compounds read low 0.998 | locus YDR162C, strain NBP2, active compounds read low 0.991 | locus YDR195W, strain ref2 0.99 | locus YDR297W, strain sur2, active compounds read low 1.01 | locus YDR318W, strain mcm21, active compounds read low 1 | locus YDR334W, strain swr1, active compounds read low 1.02 | locus YDR335W, strain msn5, active compounds read low 1 | locus YDR388W, active compounds read low 0.976 | locus YDR392W, strain spt3, active compounds read low 1.01 | locus YDR502C, strain sam2, active compounds read low 0.981 | locus YEL003W, strain gim4, active compounds read low 1.01 | locus YEL037C, strain rad23, active compounds read low 1 | locus YEL061C, strain CIN8 (second series), active compounds read low 1.01 | locus YEL061C, strain CIN8, active compounds read low 1 | locus YER015W, strain faa2, active compounds read low 1.01 | locus YER016W, strain bim1, active compounds read low 1.01 | locus YER110C, active compounds read low 0.946 | locus YER111C, strain swi4, active compounds read low 1.01 | locus YER155C, strain BEM2 (second series), active compounds read low 1.01 | locus YER155C, strain BEM2, active compounds read low 1.02 | locus YER167W, strain BCK2, active compounds read low 1.01 | locus YFR010W, strain ubp6, active compounds read low 1.01 | locus YGL078C, strain dbp3, active compounds read low 0.978 | locus YGL086W, strain mad1, active compounds read low 0.99 | locus YGL167C, strain pmr1, active compounds read low 1.01 | locus YGL173C, strain kem1, active compounds read low 1 | locus YGL227W, strain vid30, active compounds read low 1.02 | locus YGL240W, strain doc1, active compounds read low 1.01 | locus YGL248W, strain PDE1, active compounds read low 1.02 | locus YGL253W, strain hxk2, active compounds read low 1.01 | locus YGR135W, strain pre9, active compounds read low 0.939 | locus YGR229C, strain SMI1, active compounds read low 0.987 | locus YGR252W, strain gcn5, active compounds read low 0.94 | locus YHR013C, strain ard1, active compounds read low 1.01 | locus YHR027C, strain rpn1, active compounds read low 1 | locus YHR030C, strain SLT2, active compounds read low 1.01 and 1.04 | locus YHR079C, strain IRE1 (second series), active compounds read low 0.997 | locus YHR079C, strain IRE1, active compounds read low 1.05 | locus YHR094C, strain hxt1, active compounds read low 0.984 | locus YHR129C, strain ARP1, active compounds read low 1.01 | locus YHR142W, strain chs7, active compounds read low 1.02 | locus YHR200W, strain rpn10, active compounds read low 0.994 | locus YIL066C, strain RNR3, active compounds read low 1.02 | locus YIL073C, strain SPO22, active compounds read low 0.867 | locus YIL125W, strain kgd1, active compounds read low 0.994 | locus YIR030C, strain dcg1, active compounds read low 0.994 | locus YJL092W, strain hpr5, active compounds read low 1.01 | locus YJL095W, strain BCK1 (second series), active compounds read low 1 | locus YJL095W, strain BCK1, active compounds read low 1.01 and 1.05 | locus YJL115W, strain asf1, active compounds read low 1.02 | locus YJL129C, strain trk1, active compounds read low 1.01 | locus YJL134W, strain LCB3, active compounds read low 1.01 | locus YJL154C, strain vps35, active compounds read low 1.01 | locus YJL164C, strain tpk1, active compounds read low 1.01 | locus YJL166W, strain qcr8, active compounds read low 1.01 | locus YJL168C, strain set2, active compounds read low 0.976 | locus YJL187C, strain SWE1 (second series), active compounds read low 1.01 | locus YJL187C, strain SWE1, active compounds read low 1 | locus YJR043C, strain POL32, active compounds read low 0.992
